Screens as filed in PubChem.
Only some compounds are listed: those with a hit (about 1.8% of all), similar ones and a draw of the others.
p53ts 32C tox = kills p53ts cells at the permissive temperature; Potency, µM (highest dose often 46.1 µM), actives largely listed as cytotoxic; 0.93% of 130,000 active; AID 924; H1299-p53A138V at 32C, ATP luminescence viability, 24 h; note: nearly all actives have a fitted effect of over 55% in size
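H1299-p53 A138V cells (temperature-sensitive p53) exposed 24 h to up to 46 uM compound at 32C, where p53 is wild-type in conformation. Viability read as ATP luminescence and normalised to DMSO and 100 uM tamoxifen. AC50 fitted with the Hill equation.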
Imprint erasure = genomic imprint erasure induction | mouse ES Peg3-LacZ reporter, beta-gal luminescence, 40 h | Potency, µM (series often up to 60.7 µM), usual class: activators | 0.02% of 110,000 active | AID 1948
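Imprint erasure is scored as LacZ activity from the silenced maternal Peg3 allele in feeder-free female ES cells cultured 40 h with LIF. Luminescence is normalized to in-plate negative controls and fitted to the Hill equation.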
IkB sig inh = IkB pathway inhibition in ABC-DLBCL cells. 0.04% of 110,000 active. AID 445. ABC-DLBCL IkBa-CBG/CBR dual luciferase ratio, 4 h; response scale: scaled: untreated 0%, proteasome inhibitor 100%. Potency, µM (titrated, usually from 57.1 µM); active = well fitted curve in the direction sought with a large enough effect in the signal ratio, not every such curve was filed as active; inconclusive = small, poorly fitted or top-dose-only effect, or a change in a side signal; the % refers to the signal ratio;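 note: the direction sought is a rising ratio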
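In this assay, an IκBα–CBG68 fusion accumulates when IKK-driven degradation is blocked; native CBR normalizes for cell number. OCI-Ly3 cells were treated 4 h with compound and doxycycline, then green and red light read after Chroma-Glo addition.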
p53ts 39C tox = p53ts cell cytotoxicity, nonpermissive temperature; H1299-p53A138V viability at 39C, ATP luminescence, 24 h; Potency, µM (top dose mostly 46.1 µM), actives largely listed as cytotoxic; 1.5% of 130,000 active; note: nearly all actives have a fitted effect of over 55% in size
Each line names hits and unclear results; the compound was inactive in the other large screens. Unless noted, calls come from the whole dose curve; as a rule, active = well fitted curve in the direction sought with a large enough effect; inconclusive = small, poorly fitted or top-dose-only effect, or another doubt; inactive = no such curve, though single readings can be large; an effect the other way counts as inactive or inconclusive.

COc1cc(OC)cc(-c2nc(-c3ccc4c(c3)[nH]c(=O)n4C)no2)c1	none
C=Cc1ccc(Cn2c(C(=O)O)c(CNCCc3ccccc3)c3ccc(C)cc32)cc1	IkB sig inh inconclusive, p53ts 39C tox inconclusive
O=c1c(-c2cccs2)nc2cnc(N3CCNCC3)nc2n1CCc1ccccc1	p53ts 32C tox inconclusive, p53ts 39C tox 16µM
Cc1cccc(OC(=O)c2cc(-c3ccc4c(c3)OCCO4)on2)c1C	p53ts 32C tox 20µM, p53ts 39C tox inconclusive
Cc1c(Cl)cccc1NC(=O)c1cc2sccc2n1Cc1ccc(F)cc1	none
O=C(NCc1ccccc1Cl)C1CCC(CNS(=O)(=O)c2ccc(Br)s2)CC1 (configuration not stated)	p53ts 32C tox inconclusive, p53ts 39C tox 13µM
CCC(C)NC(=O)CSc1nc2n[nH]c(C)c2c(=N)n1-c1cc(Cl)ccc1C (configuration not stated)	p53ts 32C tox inconclusive, IkB sig inh inconclusive, p53ts 39C tox 13µM
Cc1cccc(CS(=O)(=O)c2ncc(Cl)c(C(=O)NCc3ccccc3)n2)c1	p53ts 32C tox 25.1µM, IkB sig inh inconclusive, p53ts 39C tox 5.01µM
c1ccc(-c2cccc(-c3ccccn3)n2)nc1	p53ts 32C tox inconclusive, p53ts 39C tox 0.79µM
Cc1cc2c(SCc3ccccc3Cl)nc(N)nc2nc1C	none
COc1cccc(C(=O)COC(=O)C(C)N2C(=O)c3ccccc3C2=O)c1 (configuration not stated)	none
CCN(CC)C(C)CN1c2ccccc2Sc2ccccc21 (configuration not stated)	p53ts 39C tox 25µM (no result: IkB sig inh)
O=C(NCc1ccccc1)c1nc(S(=O)(=O)Cc2ccc(F)cc2)ncc1Cl	p53ts 32C tox 15.8µM, IkB sig inh inconclusive, p53ts 39C tox 5.01µM
Clc1ccc(-c2nnc(SCc3ccon3)o2)c(Cl)c1	p53ts 32C tox 10µM, p53ts 39C tox 10µM
O=C(O)C1CCCCC1C(=O)OCCCCOC(=O)C1CCCCC1C(=O)O (configuration not stated)	none
CCc1nnc(NC(=O)Nc2ccccc2OC)s1	none
CCOc1ncccc1C(=O)OCC(=O)c1cc(C)n(Cc2ccco2)c1C	p53ts 32C tox 13µM, IkB sig inh inconclusive
CCCCN(Cc1ccco1)C(=O)c1cc2c(s1)-c1c(C)cccc1OC2	p53ts 32C tox inconclusive, IkB sig inh inconclusive, p53ts 39C tox inconclusive
CCOc1ccc2nc(NC(=O)COC)sc2c1	p53ts 32C tox inconclusive, p53ts 39C tox inconclusive
COc1c(-c2coc3cc4c(cc3c2=O)CC(O)C(C)(C)O4)ccc2c1C=CC(C)(C)O2 (configuration not stated)	p53ts 32C tox inconclusive, p53ts 39C tox 25µM (no result: IkB sig inh)
Cc1nc2ccccc2n1CCc1nc2c3ccccc3nc(SCC(=O)Nc3ccc(C(C)C)cc3)n2n1	p53ts 32C tox inconclusive, p53ts 39C tox 10µM
Cc1cc(C(=O)COC(=O)CNC(=O)c2ccco2)c(C)n1Cc1ccco1	none (no result: p53ts 32C tox, Imprint erasure, IkB sig inh)
CCn1c2ccccc2c2cc(NC(=O)Cc3ccc(S(=O)(=O)N4CCOCC4)s3)ccc21	none
Cc1ccc(Cl)cc1-n1ncc2c(NC3CCCCC3)ncnc21	IkB sig inh inconclusive
Cc1nnc(SCCCN2C(=O)c3ccccc3C2=O)o1	none
COc1ccccc1C(=O)Nc1c(C(=O)N(CCN(C)C)Cc2ccco2)oc2ccccc12	IkB sig inh inconclusive, p53ts 39C tox 20µM
COc1cc(C(=O)Nc2nc3nc(-c4ccccc4)cc(=O)n3[nH]2)cc(OC)c1OC	IkB sig inh inconclusive
Cc1conc1NC(c1cccs1)c1ccc2cccnc2c1O (configuration not stated)	p53ts 32C tox 13µM, IkB sig inh inconclusive, p53ts 39C tox inconclusive
O=S1(=O)C=C(Sc2nnc(-c3ccccc3)o2)c2ccccc21	p53ts 32C tox 13µM, IkB sig inh inconclusive, p53ts 39C tox inconclusive
CCCCNC(=O)c1cnn2c(C)c(Cc3c(C)cc(C)cc3C)c(C)nc12	p53ts 32C tox inconclusive, IkB sig inh inconclusive, p53ts 39C tox 16µM
COCC(C)Nc1ncnc2c1cnn2-c1cccc(Cl)c1 (configuration not stated)	IkB sig inh inconclusive, p53ts 39C tox inconclusive
Cc1cccc(Cn2nnc3c(=O)[nH]c(C4CCCN(C(=O)c5ccc(C(C)(C)C)cc5)C4)nc32)c1 (configuration not stated)	p53ts 32C tox inconclusive, p53ts 39C tox 25µM
O=c1cc(-c2ccccc2)oc2cc(O)c(O)c(O)c12	p53ts 32C tox inconclusive, p53ts 39C tox 0.63µM
O=C(O)CCn1nnc(-c2cccs2)n1	none
Cc1ccc(-c2nnc(N3CCN(S(C)(=O)=O)CC3)c3ccccc23)cc1	none
O=C(CCC1CCCCC1)Nc1c2c(nn1-c1ccc(F)cc1)CS(=O)(=O)C2	none
